Assay results: PubChem BioAssay AID504408 (Broad Institute, 2011)
Hit rate of the full screen: of about 300,000 compounds, about 5,200 (1.7%) were called active.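 How the source made its calls: active means mean replicate activation of at least 50% with a set share of replicates each reaching 50%; inconclusive means only one of those two conditions met; inactive means mean below 50% and too few replicates reaching it.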 The entries come from a sample that favours actives as a whole.

Experiment: HSF-1 response element luciferase induction – NIH3T3-HGL cells, MG132 stress, luminescence, single point, primary screen (AID 504408);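 further: 0% = median of the neutral control wells and 100% = twice that signal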
Conditions: NIH3T3-HGL HSF-1 luciferase reporter, MG132, 8 h; at 9 µM; active compounds read high; 100% = twice DMSO control signal
For O=[N+]([O-])c1cccc(C=NN=Cc2ccccc2O)c1, the activation was -25.2% (inactive).
In the case of CC(OC(=O)C1CC(=O)N(Cc2ccccc2)C1)C(=O)Nc1ccccc1[N+](=O)[O-] (stereo not given), the activation is reported as 8.17% (inactive).
For CC(=C/c1ccccc1)/C=N/NC(=O)c1cc(C)oc1C, the activation was 32% (inactive).
For Cc1ccc(CSCC(=O)N(C)CC(=O)Nc2ccc(C)cc2)cc1, the activation was -77.8% (inactive).
For CCC(C)N(C(=O)Cn1nc(C)c([N+](=O)[O-])c1C)C1CCS(=O)(=O)C1 (stereo not given), the activation was -1.43% (inactive).
For CCc1noc(C)c1C(=O)Oc1ccc(N(C)S(=O)(=O)c2ccc(C)c(C)c2)cc1, the activation was -16.6% (inactive).
In the case of C/C(CCC(=O)OC[C@H]1O[C@H](C#Cc2ccccc2)C=C[C@@H]1Oc1ccc(C)cc1)=N\OC[C@@H](O)[C@H]1O[C@@H]2OC(C)(C)O[C@@H]2[C@H]1O, the activation is reported as 61.7% (active).
With COc1ccc(S(=O)(=O)N2CCC(C(=O)N3CCc4ccccc4C3)CC2)cc1OC the activation was -2.14% (inactive).
In the case of COc1ccc(C(=O)OCC(=O)c2ccc(Cl)s2)c(OC)c1OC, the activation is reported as 3.84% (inactive).
With Cc1ccc2c(NC(=O)C3CC3)cccc2n1 the activation was -0.793% (inactive).
For Cc1nn(C)c(C)c1NS(=O)(=O)c1ccc(OC(F)(F)F)cc1, the activation was 0.0449% (inactive).
In the case of COc1ccc(C2=NN(C(=O)CSc3nc(=O)n4ccc(C)cc4n3)C(c3ccc(C)cc3)C2)cc1 (stereo not given), the activation is reported as 9.37% (inactive).
With CC1(C)O[C@H]2CC(=O)OCC23[C@H]2CC[C@@]4(C)[C@H](c5ccoc5)OC(=O)[C@H]5O[C@]54[C@]2(C)C(=O)C[C@@H]13 (stereo not given in full) the activation was 0.574% (inactive).
With N[C@@H](Cc1ccccc1)C(=O)N1CCOCC1 the activation was -19.9% (inactive).
In the case of O=C1CCCN1C(=O)COc1ccc([N+](=O)[O-])cc1, the activation is reported as -3.27% (inactive).
For CC(=O)c1sc(N/N=C/c2ccc(C(C)C)cc2)nc1C, the activation was 59.6% (active).
In the case of COc1ccc(Cl)cc1C=CC=Nc1ccc(S(N)(=O)=O)cc1, the activation is reported as -18.4% (inactive).
With Cc1cc(C)nc(S/C=C/C(=O)c2ccccc2)n1 the activation was 111% (active).
With CCS(=O)(=O)c1ccc(-c2cccc(NC(=O)c3ccc(Br)o3)c2)nn1 the activation was -23.4% (inactive).
With COc1ccc(/C(C)=N/NC(=O)CCC(=O)Nc2ccc(Cl)cc2Cl)c(OC)c1 the activation was 1.67% (inactive).
In the case of COc1cc(NC(=S)NCc2ccco2)c(OC)cc1Cl, the activation is reported as 62.1% (active).
For CCc1ccc(CNC(=O)CCc2nc(-c3cccs3)no2)cc1, the activation was 3.43% (inactive).
With Cc1n[nH]c(=O)c2c(NC(=O)COC(=O)c3ncc(Cl)c(Cl)c3Cl)oc(C)c12 the activation was -1.88% (inactive).
With Cc1ccc(S(=O)(=O)N(CC(=O)N2CCc3ccccc3C2)c2cccc(Cl)c2)cc1 the activation was 13% (inactive).
In the case of O=[N+]([O-])c1ccc(O)c(/C=N/Nc2ccccc2[N+](=O)[O-])c1, the activation is reported as -10.2% (inactive).
In the case of CC1(C)O[C@@H]2CC3C4C[C@H](F)C5=CC(=O)C=CC5(C)C4C(O)CC3(C)[C@]2(C(=O)CO)O1 (stereo not given in full), the activation is reported as -43.8% (inactive).
With Cc1ccc(NC(=O)CN2C(=O)NC(C)(c3ccc(Cl)cc3)C2=O)c(Br)c1 (stereo not given) the activation was 78.5% (active).
In the case of Cc1cccc(NC(=O)c2sc(-c3ccccc3)nc2-c2ccc([N+](=O)[O-])cc2)c1, the activation is reported as -61.8% (inactive).
With COc1ccc(N2CCN(C(=O)c3ccc4c(Cl)c5c(nc4c3)CCCC5)CC2)cc1 the activation was -1.04% (inactive).
In the case of Cc1cc(NC(=O)CCS(=O)(=O)c2ccc(F)cc2)no1, the activation is reported as -7.32% (inactive).
With COc1cc(/C=N/NC(=O)c2cc(-c3ccccc3C)nc3ccccc23)cc(OC)c1O the activation was 18.6% (inactive).
For CCN(CC)CCn1c2c(c(SCC(=O)Nc3nc4ccccc4s3)nc1=O)CCCC2, the activation was -7.63% (inactive).
In the case of O=[N+]([O-])c1c(NCCO)cc(Sc2nc3ccccc3s2)c2nonc12, the activation is reported as 229% (active).
With CC(=O)Nc1ccc(NC(=O)C(C)OC(=O)C2CC(=O)N(CCc3ccccc3)C2)cc1 (stereo not given) the activation was -21.8% (inactive).
For CCCN(CC(=O)Nc1ccccc1OC)C(=O)CCC(=O)c1ccc(F)cc1, the activation was -3.54% (inactive).
In the case of O=C(COC(=O)c1ccccc1SCC(=O)N1CCCC1)Nc1ccccc1OC(F)F, the activation is reported as 5.14% (inactive).
In the case of CC1CCC(NC(=O)CNC(=O)c2ccc3ccccc3c2)CC1 (stereo not given), the activation is reported as 26.1% (inactive).
For Nc1nonc1-n1nnc(C(=O)N/N=C/c2ccccc2O)c1CN1CCCC1, the activation was 12.4% (inactive).
With NC(=O)c1ccccc1N=Cc1ccc2ccccc2c1 the activation was 75.3% (active).
In the case of CCOc1ccc(CCNC(=O)COC(=O)C2CCN(c3ccc(C(F)(F)F)cn3)CC2)cc1OCC, the activation is reported as 2.31% (inactive).
For Clc1ccc(COn2c(-c3ccc(Cl)cc3Cl)nc3ncccc32)cc1, the activation was -4.74% (inactive).
With O=C(Nc1ccc(F)cc1)c1cc2c(s1)CCCC2 the activation was 91.6% (active).
With COc1ccc(/C=N/Nc2ccccc2C(=O)O)cc1 the activation was 12.9% (inactive).
For Cc1c(C(N)=O)sc2ncn(CCOc3ccccc3)c(=O)c12, the activation was 58.5% (active).
For O=C(Nc1ccc(Br)cn1)c1ccc([N+](=O)[O-])cc1Cl, the activation was 69.9% (active).
For COc1ccc(S(=O)(=O)N2CCCC2CNC(=O)C(=O)NC2CC2)cc1 (stereo not given), the activation was 5.75% (inactive).
With COc1ccc(-n2c(-c3ccc(OC)c(OC)c3)n[nH]c2=S)cc1 the activation was 3.03% (inactive).
With Cc1ccc(N2CC(C(=O)N3CCC4(CC3)CC(=O)c3ccccc3O4)CC2=O)cc1C (stereo not given) the activation was -2.34% (inactive).
In the case of Cc1cccc(-c2noc(-c3ccc(F)cc3)n2)c1, the activation is reported as 55% (active).
In the case of N/C(Cc1ccc([N+](=O)[O-])cc1)=N\OC(=O)C1CCCCC1, the activation is reported as -5.43% (inactive).
With O=C(OCC(=O)N1CCCC1=O)c1cc(S(=O)(=O)N2CCOCC2)ccc1Cl the activation was -4.42% (inactive).
In the case of Cn1c(=O)c([N+](=O)[O-])c(Oc2ccccc2)c2ccccc21, the activation is reported as 6.27% (inactive).
For CCOc1ccc(NC(=O)CN(C)C(=O)COc2cccc(CC)c2)cc1OCC, the activation was -14.1% (inactive).
For CCOc1ccc(CCNC(=O)COC(=O)CCS(=O)(=O)c2ccc(C)cc2)cc1OCC, the activation was 1.98% (inactive).
For O=C(Nc1ncccc1O)c1ccc(S(=O)(=O)N2CCCCCC2)cc1, the activation was 3.69% (inactive).
For Cc1ccc2nc(SCC(=O)Nc3cccc4ccccc34)nc(=O)n2c1, the activation was 16.2% (inactive).
For COc1ccc(C(=O)CCc2ccccc2O)c(OC)c1, the activation was 58% (active).
In the case of O=C(NCCc1c[nH]c2ccccc12)c1cc2ccccc2oc1=O, the activation is reported as 62.1% (active).
With Cc1ccc(Nc2nc(-c3ccc(O)cc3O)cs2)nc1 the activation was -44.2% (inactive).
For CCCCn1c(N)c(N(CCC(C)C)C(=O)c2ccc(COc3ccccc3)o2)c(=O)[nH]c1=O, the activation was 7.06% (inactive).
